# Paper PMC4336329 (PLoS ONE, 2015)
# The campaign covered roughly 310,000 compounds. About 14,000 (4.5%) showed an effect of 50% or more. The effect is printed as a negative number. This excerpt belongs to a sample that is enriched for strong results.
# Target: human ether-à-go-go-related gene (hERG) potassium channel (human, UniProt Q12809)
# Test: primary screen, population patch clamp on CHO cells stably expressing hERG; higher = less effect of the substance
# 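Also: peak tail current of the secondary pulse compared with the same well before compound.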
# Chain of human ether-à-go-go-related gene (hERG) potassium channel (Q12809 whole entry, looked up): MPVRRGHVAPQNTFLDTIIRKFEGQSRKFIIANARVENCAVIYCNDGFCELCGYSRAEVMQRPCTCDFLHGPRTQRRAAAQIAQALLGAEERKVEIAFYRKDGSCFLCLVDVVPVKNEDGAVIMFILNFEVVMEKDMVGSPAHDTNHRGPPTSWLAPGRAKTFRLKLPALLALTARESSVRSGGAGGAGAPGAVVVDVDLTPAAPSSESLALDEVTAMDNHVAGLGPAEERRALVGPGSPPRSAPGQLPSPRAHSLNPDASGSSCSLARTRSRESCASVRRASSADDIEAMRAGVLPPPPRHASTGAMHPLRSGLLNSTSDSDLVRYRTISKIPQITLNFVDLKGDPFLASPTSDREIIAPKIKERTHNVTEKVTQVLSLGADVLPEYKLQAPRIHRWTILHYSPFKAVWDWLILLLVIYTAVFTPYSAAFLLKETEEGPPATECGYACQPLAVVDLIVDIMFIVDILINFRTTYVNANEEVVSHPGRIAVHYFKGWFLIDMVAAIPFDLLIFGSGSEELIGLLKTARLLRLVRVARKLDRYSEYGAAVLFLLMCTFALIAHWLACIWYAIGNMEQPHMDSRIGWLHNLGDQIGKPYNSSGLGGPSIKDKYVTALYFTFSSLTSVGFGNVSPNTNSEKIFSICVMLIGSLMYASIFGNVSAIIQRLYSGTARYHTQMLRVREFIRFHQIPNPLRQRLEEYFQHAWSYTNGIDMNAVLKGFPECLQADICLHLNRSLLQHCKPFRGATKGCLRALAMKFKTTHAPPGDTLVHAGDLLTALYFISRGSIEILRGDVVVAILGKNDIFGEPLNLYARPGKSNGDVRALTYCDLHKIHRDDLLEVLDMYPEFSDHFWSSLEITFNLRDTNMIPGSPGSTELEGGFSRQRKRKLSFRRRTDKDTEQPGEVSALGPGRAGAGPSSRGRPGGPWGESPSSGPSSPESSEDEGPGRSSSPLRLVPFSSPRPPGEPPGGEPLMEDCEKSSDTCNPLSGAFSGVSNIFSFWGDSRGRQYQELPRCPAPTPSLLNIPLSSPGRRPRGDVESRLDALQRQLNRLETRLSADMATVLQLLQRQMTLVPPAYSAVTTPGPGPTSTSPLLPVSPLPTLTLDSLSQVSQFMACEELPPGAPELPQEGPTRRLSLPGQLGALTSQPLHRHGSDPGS
row,Structure (SMILES),"hERG current change (%, negative = inhibition) at 10uM [%]"
1,Cc1ccc(NCc2nnc(SCC(=O)Nc3cccc(O)c3)n2CC2CCCO2)c(C)c1 (stereo not drawn),-68.2
2,COc1ccc(Nc2cc(C)nc3nc(C)nn23)cc1Cl,-55.5
3,CCOC(=O)CNC(=O)c1nn(-c2cccc(OC)c2)c(=O)c2ccccc12,-22.9
4,O=C(NNc1nc2ccccc2nc1C(F)(F)F)c1ccccc1,11.9
5,Brc1ccc(-c2nn[nH]n2)cc1,11.2
6,COc1cccc(CNC(=O)CCC2CCCN(Cc3ccc4c(c3)CCO4)C2)c1 (stereo not drawn),-33.6
7,COc1cccc2cc(C(=O)NCCC3=CCCCC3)c(=O)oc12,2.79
8,COc1ccc(-c2ccc(NS(=O)(=O)c3cc([N+](=O)[O-])c(C)c([N+](=O)[O-])c3)cc2)nn1,-11.3
9,CCN(CC)CCn1c2c(c(SCC(=O)Nc3nc(C)cs3)nc1=O)CCC2,-48.7
10,CN(C)CCNC(=S)Nc1cccc(Cl)c1,-27
11,C=CCOc1ccccc1CN1CCSCC1,-11.2
12,Cc1ccc(C(=O)NCCNC(=O)c2ccccc2)cc1,8.24
13,Cc1noc(C)c1COc1cccc(C(=O)OC(C)C(=O)Nc2ccc3c(c2)OCO3)c1 (stereo not drawn),-61.2
14,COC(=O)c1cc(NC(=O)c2cccnc2)ccc1N1CCOCC1,13.9
15,OC1(c2ccc(F)cc2)CCN(Cc2cccnc2)CC1,4.22
16,COc1ccc(C2C(C(=O)Nc3ccc(OC)c(OC)c3)c3ccccc3C(=O)N2C)cc1 (stereo not drawn),27.7
17,O=C(Nc1ccc2c(c1)OCO2)c1cc(-c2ccc(O)cc2)on1,22.4
18,O=C(Cc1ccc(Br)cc1)N1CCN(c2ccc(F)cc2)CC1,-49.9
19,Cn1cc(C(=O)c2ccc(Cl)cc2Cl)cc1C(=O)N/N=C(\N)COc1cccc(C(F)(F)F)c1,-4.61
20,O=C(N/N=C/c1cc(Cl)cc([N+](=O)[O-])c1O)C(O)(c1ccccc1)c1ccccc1,-53
21,O=[N+]([O-])c1ccc(NCc2ccccc2)c2nonc12,19.7
22,CC(C)N1C(=O)CCC1C(=O)NCCc1ccccc1 (stereo not drawn),-6.11
23,COc1cccc(-n2nnnc2SCC(=O)NCCc2ccccc2)c1,-20.8

row,Structure (SMILES),"hERG current change (%, negative = inhibition) at 10uM [%]"
1,CC(=O)c1c(C)[nH]c(C(=O)OCn2nnc3ccccc3c2=O)c1C,9.87
2,Cc1ccc(C2(c3ccccc3)NC(=O)N(CC(=O)NC3(C#N)CCCC3)C2=O)cc1C (stereo not drawn),-63.4
3,Br.COC(=O)Cn1c(=N)n(CCN2CCCCC2)c2ccccc21,-19.2
4,CCCS(=O)(=O)N1CCN(Cc2ccc(OCc3ccccc3)c(OC)c2)CC1.O=C(O)C(=O)O,-43.2
5,C=CCSc1ncccc1C(=O)NCCc1ccc(Cl)cc1,6.54
6,Cc1nc(C)c(-c2csc(Nc3ccc(F)cc3)n2)s1,-25.1
7,Cc1ccc(S(=O)(=O)N2CCN(S(=O)(=O)N3CCCCCC3)CC2)cc1,20.4
8,COC(=O)c1sc(S(=O)(=O)NCc2ccccc2)c(C(=O)OC)c1C,-50.4
9,O=[N+]([O-])c1cc(-n2cnnn2)ccc1N1CCC(Cc2ccccc2)CC1,-54.9
10,CCC(C)(C(=O)NC1CCCCC1)N(CC1CCCO1)C(=O)c1ccccn1 (stereo not drawn),-63.3
11,S=c1[nH]nc(CSCc2ccccc2Cl)n1-c1ccccc1,0.868
12,CCN(CC(=O)NCc1cccs1)C(=O)CCc1c[nH]c2ccccc12,-17.6
13,CCOC(=O)C1(Cc2cccc(F)c2)CCN(CC(O)CO)CC1 (stereo not drawn),14.5
14,Cc1ccc(NC(=S)NC2CCCC2)cc1C,14.8
15,CCCN1CCC(N(C)CCc2ccc(OC)c(OC)c2)CC1,-11.4
16,O=C(c1ccco1)N1CCN(Cc2cc(=O)c(OCc3cccc(F)c3)co2)CC1,-76.4
17,COC(=O)Cc1c(C)c2ccc(OC3CCCCC3=O)c(C)c2oc1=O (stereo not drawn),3.77
18,COc1ccc(-c2cc(C(F)(F)F)nc(-n3cc(Cl)cn3)n2)cc1,-18.5
19,Fc1ccccc1N1CCN(C2CCN(Cc3c[nH]c4ccccc34)CC2)CC1,-54.5
20,O=[N+]([O-])c1ccc(Nc2ccccc2)c2nonc12,-8.36
21,Brc1ccc(OCc2cn3ccccc3n2)cc1,-7.75
22,Cc1ccc(CN2CCN(Cc3cnc(N4CCOCC4)s3)CC2CCO)cc1 (stereo not drawn),-46.7
